Source: PubChem BioAssay (Tox21)
Values without a mark were called inactive. Results filed as inconclusive are left out. Entries that show only a call come without a potency. The source made the active and inactive calls. Unless noted, calls come from the whole dose curve; as a rule, active = well fitted curve in the direction sought with a large enough effect in the repeat runs; inconclusive = weak or mixed curves; inactive = no such curve, though single readings can be large; an effect the other way counts as inactive or inconclusive.

Columns and labels:
[1] = qHTS assay to identify small molecule agonists of the hypoxia (HIF-1) signaling pathway - cell viability counter screen (AID 1224844; calls by dose curve; note: nearly all actives have a fitted effect of over 50% in size)
How it was run: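 Viability counter screen: HRE-bla ME-180 cells plated 5 hrs before compound addition, treated 17 hrs at 37C and 5% CO2, then CellTiter-Glo added after the FRET reporter read; luminescence after 30 min.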

[2] = qHTS assay to identify small molecule agonists of H2AX (AID 1224845; active = well fitted activation curve with a large enough effect in the signal ratio in the repeat runs, not every such curve was filed as active; the % refers to the signal ratio)
How it was run: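 Wild-type CHO-K1 cells, plated overnight, exposed 3hr at 37C to 15 concentrations (0.76% DMSO final). Lysed, then HTRF anti-pH2AX (S139) cryptate and anti-H2AX-d2 antibodies, 24 hr room temperature; 665/620 nm emission read.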

[3] = qHTS assay to identify small molecule agonists of the hypoxia (HIF-1) signaling pathway (AID 1224846; active = well fitted activation curve with a large enough effect in the signal ratio in the repeat runs, not every such curve was filed as active; the % refers to the signal ratio)
How it was run: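 Agonist mode reporter screen. ME-180 cells stably expressing bla under HRE control received test compounds in DMSO for 17 hrs (37C, 5% CO2), and beta-lactamase activity was then detected with the CCF4-AM FRET substrate.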

[4] = qHTS assay to identify small molecule agonists of H2AX - cell viability counter screen (AID 1224847; calls by dose curve; note: top concentration of the series differs between compounds; nearly all actives have a fitted effect of over 30% in size)
How it was run: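 Counter-screen for viability: CellTiter-Glo ATP luminescence read after 3 h compound treatment (15-point titration, 0.76% DMSO final) of CHO-K1 cells at 37C, with 30 min room-temperature reagent incubation.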

[5] = qHTS RealTime-Glo MT Cell Viability Assay in HepG2 cells - 24 hour (AID 1224867); note: nearly all actives have a fitted effect of over 50% in size
How it was run: (§1)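 HepG2 suspension premixed with RealTime-Glo reagents is plated at 600 cells per well and left 5 h at 37 C/5% CO2. Compounds in DMSO then go in, and bioluminescence reflecting viable cell number is recorded over 40 h.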

[6] = qHTS RealTime-Glo MT Cell Viability Assay in HEK293 cells - 32 hour (AID 1224868); note: nearly all actives have a fitted effect of over 50% in size; note: potency is the fitted concentration of half-maximal effect
How it was run: (§2)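 Reads taken at 0, 8, 16, 24, 32 and 40 h from the same wells. HEK293 cells (600/well) carried RealTime-Glo reagents from seeding, with compound added after a 5 h settle at 37 C.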

[7] = A CellTox Green Cytotoxicity Assay to monitor cytotoxicity in HEK293 cells - 0 hour (AID 1224869); note: nearly all actives have a fitted effect of over 50% in size
How it was run: (§3)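 Dead-cell fluorescence measured kinetically: asymmetric cyanine dye, HEK293, 600 cells/well, 5 h settle, 23 nL cpd/DMSO, 37 C, reads 0–40 h every 8 h.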

[8] = qHTS RealTime-Glo MT Cell Viability Assay in HepG2 cells - 40 hour (AID 1224870); note: nearly all actives have a fitted effect of over 50% in size
How it was run: (§4)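 HepG2 cells (600/well) mixed with RealTime-Glo MT reagent, settled 5 h at 37 C/5% CO2 before compound addition. Nonlytic NanoLuc luminescence from viable-cell prosubstrate reduction read repeatedly during 40 h treatment at 37 C.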

[9] = A CellTox Green Cytotoxicity Assay to monitor cytotoxicity in HEK293 cells - 40 hour (AID 1224871); note: nearly all actives have a fitted effect of over 45% in size
How it was run: as §3

[10] = qHTS RealTime-Glo MT Cell Viability Assay in HEK293 cells - 16 hour (AID 1224872); note: nearly all actives have a fitted effect of over 50% in size; note: potency is the fitted concentration of half-maximal effect
How it was run: as §2

[11] = qHTS RealTime-Glo MT Cell Viability Assay in HepG2 cells - 8 hour (AID 1224873); note: nearly all actives have a fitted effect of over 55% in size
How it was run: as §4

[12] = qHTS RealTime-Glo MT Cell Viability Assay in HEK293 cells - 40 hour (AID 1224874); conditions: RealTime-Glo luminescence; max response: stronger effect = lower value; note: nearly all actives have a fitted effect of over 50% in size; note: potency is the fitted concentration of half-maximal effect
How it was run: (§5)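 600 HEK293 cells per well, dispensed already mixed with RealTime-Glo MT reagents. Compound dosing came 5 h later. The same wells were read for luminescence at 0, 8, 16, 24, 32 and 40 h of exposure at 37 C.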

[13] = A CellTox Green Cytotoxicity Assay to monitor cytotoxicity in HEK293 cells - 24 hour (AID 1224875); note: nearly all actives have a fitted effect of over 45% in size
How it was run: as §3

[14] = A CellTox Green Cytotoxicity Assay to monitor cytotoxicity in HepG2 cells - 16 hour (AID 1224876); note: nearly all actives have a fitted effect of over 45% in size
How it was run: (§6)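 First, HepG2 cells (600/well) mixed with reagent were plated; second, after 5 h at 37 C they received compounds via pintool; third, fluorescence was measured at 0 h through 40 h at 8 h intervals.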

[15] = qHTS RealTime-Glo MT Cell Viability Assay in HepG2 cells - 32 hour (AID 1224877); note: nearly all actives have a fitted effect of over 55% in size
How it was run: as §1

[16] = A CellTox Green Cytotoxicity Assay to monitor cytotoxicity in HepG2 cells - 40 hour (AID 1224879); note: nearly all actives have a fitted effect of over 40% in size
How it was run: as §6

[17] = qHTS RealTime-Glo MT Cell Viability Assay in HEK293 cells - 0 hour (AID 1224880); note: top concentration of the series differs between compounds; nearly all actives have a fitted effect of over 45% in size
How it was run: as §5

[18] = A CellTox Green Cytotoxicity Assay to monitor cytotoxicity in HepG2 cells - 24 hour (AID 1224878); note: nearly all actives have a fitted effect of over 45% in size
How it was run: as §6

[19] = qHTS assay to identify small molecule agonists of the estrogen related receptor (ERR) signaling pathway from Tox21 library (AID 1224849; calls by dose curve; note: nearly all actives have a fitted effect of over 15% in size); conditions: ERR reporter cell line, ONE-Glo luciferase, 18 h; at 92.4 µM (top of the series) unless noted
How it was run: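 Quantitative HTS in agonist format: NTP ERR cell line, compounds transferred in DMSO after 6 h plating, 18 h incubation at 37 C, ONE-Glo luminescence endpoint.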

Structure (SMILES) | Potency [1] | Potency [2] | outcome [3] | Potency [4] | Potency [5] | Potency [6] | Potency [7] | Potency [8] | Potency [9] | Potency [10] | Potency [11] | max response [12] | Potency [13] | Potency [14] | Potency [15] | Potency [16] | Potency [17] | Potency [12] | Potency [18] | activity change, positive = activation [19]
COC(Cc1ccccc1)OC | inactive | inactive | inactive | inactive | inactive | inactive | inactive | inactive | inactive | inactive | inactive | 17.4% | inactive | inactive | inactive | inactive | inactive |  |  | 
Cc1nc2ccccc2n1Cc1ccc(Cl)cc1 | inactive | inactive | inactive | inactive | inactive | 1.69 µM (active) | inactive | inactive | inactive | 3.01 µM (active) | inactive |  | inactive | inactive | inactive | inactive | inactive | 1.69 µM (active) | inactive | 
CCCCCCCCCC=O | inactive | inactive | inactive | inactive | inactive | inactive | inactive | inactive | inactive | inactive | inactive | 7.4% | inactive | inactive | inactive | inactive | inactive |  | inactive | 
CCCCOCCOCCOCCOCCO | inactive | inactive | inactive | inactive | inactive | inactive | inactive | inactive | inactive | inactive | inactive | -11.7% | inactive | inactive | inactive |  | inactive |  | inactive | 
O=C(O)[C@@H]1[C@H]2C[C@H]3c4[nH]c5ccccc5c4CCN3C[C@@H]2CC[C@@H]1O | inactive | inactive | inactive | inactive | inactive |  | inactive | inactive | inactive | inactive | inactive | 1.89% | inactive |  | inactive |  | inactive |  |  | 1.64% [at 42.5 µM]
C=CCCCCCC | inactive | inactive | inactive | inactive | inactive |  | inactive | inactive | inactive | inactive | inactive | 9.99% | inactive | inactive | inactive | inactive | inactive |  | inactive | 4.67%
CC(=O)SCc1ccco1 | inactive | inactive | inactive | inactive | inactive | inactive | inactive | inactive | inactive | inactive | inactive | 13.4% | inactive | inactive | inactive | inactive | inactive |  | inactive | 
CN1CCN(C2=Nc3ccccc3Sc3ccc(Cl)cc32)CC1 | inactive | inactive | inactive | inactive | inactive |  | inactive | inactive | inactive | inactive | inactive | -9.09% | inactive | inactive | inactive | inactive | inactive |  | inactive | 1.89% [at 42.5 µM]
CCOC(=S)SSC(=S)OCC | inactive | inactive | inactive | inactive | inactive | inactive | inactive | inactive |  | inactive | inactive | 1.68% | inactive | inactive | inactive | inactive | inactive |  | inactive | 
CC1=CC(=O)/C(=C(/C)O)C(=O)O1 | inactive | inactive | inactive | inactive | inactive | inactive | inactive | inactive | inactive | inactive | inactive | 16.6% | inactive | inactive | inactive | inactive | inactive |  | inactive | 
C[C@@H](C1=C(CCN(C)C)Cc2ccccc21)c1ccccn1 | inactive | inactive | inactive | inactive | inactive | inactive | inactive | inactive | inactive | inactive | inactive | -16.8% | inactive | inactive | inactive |  | inactive |  | inactive | 
Cc1ncsc1CCO | inactive | inactive | inactive | inactive | inactive | inactive | inactive | inactive | inactive | inactive | inactive | 14.2% | inactive | inactive | inactive |  | inactive |  | inactive | 
N#Cc1c(F)cccc1F | inactive | inactive | inactive | inactive | inactive | inactive | inactive | inactive | inactive | inactive | inactive | -15.1% | inactive | inactive | inactive | inactive | inactive |  |  | 
CN1CCC(OC(c2ccccc2)c2ccccc2)CC1 | inactive | inactive | inactive | inactive | inactive | inactive | inactive | inactive | inactive | inactive | inactive |  | inactive | inactive | inactive | inactive | inactive |  | inactive | 
N#CCc1cccc(C(F)(F)F)c1 | inactive | inactive | inactive | inactive | inactive | inactive | inactive | inactive |  | inactive | inactive | 10.3% |  | inactive | inactive | inactive | inactive |  | inactive | 
